# Results from PubChem BioAssay.
# Where “and” joins values, the source holds several entries; their conditions need not be identical. Equal entries are not always repeated. Values without a mark were called inactive. The list shows a part of the results. Calls of active or inactive are those of the source. Rule as the data show it, unless noted: active = inhibition above about 11%; inactive = the rest.
# Experiments:
# [1] = target: Serine protease HTRA1 (Homo sapiens) (UniProt Q92743); assay: confirming inhibition of human HTRA1 – biochemical, fluorescence polarization, confirmation (AID 540248;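 active = mean inhibition over three repeats above a set limit taken from the earlier primary screen, cut at about 37% in these data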;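 also: 0% = HTRA1 with DMSO and 100% = wells lacking HTRA1; inhibitors block probe binding so polarization drops and inhibition rises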); details: recombinant HTRA1, FP-rhodamine activity-based probe, at 5.96 µM, active compounds read high
# [2] = target: Nuclear receptor coactivator 3 (Homo sapiens) (UniProt Q9Y6Q9); assay: NCOA3 GAL4-fusion reporter inhibition – cell-based, luminescence, quadruplicate, confirmation (AID 588792;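 active = mean inhibition over 43.08%, the solvent-only control mean plus 3 SD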;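 also: 0% = DMSO treated cells and 100% = gossypol at 36 µM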); details: HEK293 GAL4-SRC3 luciferase reporter, at 3.6 µM, active compounds read high
# Sequence of Nuclear receptor coactivator 3 (Homo sapiens) (Q9Y6Q9 whole entry, looked up, the tested form may be a part): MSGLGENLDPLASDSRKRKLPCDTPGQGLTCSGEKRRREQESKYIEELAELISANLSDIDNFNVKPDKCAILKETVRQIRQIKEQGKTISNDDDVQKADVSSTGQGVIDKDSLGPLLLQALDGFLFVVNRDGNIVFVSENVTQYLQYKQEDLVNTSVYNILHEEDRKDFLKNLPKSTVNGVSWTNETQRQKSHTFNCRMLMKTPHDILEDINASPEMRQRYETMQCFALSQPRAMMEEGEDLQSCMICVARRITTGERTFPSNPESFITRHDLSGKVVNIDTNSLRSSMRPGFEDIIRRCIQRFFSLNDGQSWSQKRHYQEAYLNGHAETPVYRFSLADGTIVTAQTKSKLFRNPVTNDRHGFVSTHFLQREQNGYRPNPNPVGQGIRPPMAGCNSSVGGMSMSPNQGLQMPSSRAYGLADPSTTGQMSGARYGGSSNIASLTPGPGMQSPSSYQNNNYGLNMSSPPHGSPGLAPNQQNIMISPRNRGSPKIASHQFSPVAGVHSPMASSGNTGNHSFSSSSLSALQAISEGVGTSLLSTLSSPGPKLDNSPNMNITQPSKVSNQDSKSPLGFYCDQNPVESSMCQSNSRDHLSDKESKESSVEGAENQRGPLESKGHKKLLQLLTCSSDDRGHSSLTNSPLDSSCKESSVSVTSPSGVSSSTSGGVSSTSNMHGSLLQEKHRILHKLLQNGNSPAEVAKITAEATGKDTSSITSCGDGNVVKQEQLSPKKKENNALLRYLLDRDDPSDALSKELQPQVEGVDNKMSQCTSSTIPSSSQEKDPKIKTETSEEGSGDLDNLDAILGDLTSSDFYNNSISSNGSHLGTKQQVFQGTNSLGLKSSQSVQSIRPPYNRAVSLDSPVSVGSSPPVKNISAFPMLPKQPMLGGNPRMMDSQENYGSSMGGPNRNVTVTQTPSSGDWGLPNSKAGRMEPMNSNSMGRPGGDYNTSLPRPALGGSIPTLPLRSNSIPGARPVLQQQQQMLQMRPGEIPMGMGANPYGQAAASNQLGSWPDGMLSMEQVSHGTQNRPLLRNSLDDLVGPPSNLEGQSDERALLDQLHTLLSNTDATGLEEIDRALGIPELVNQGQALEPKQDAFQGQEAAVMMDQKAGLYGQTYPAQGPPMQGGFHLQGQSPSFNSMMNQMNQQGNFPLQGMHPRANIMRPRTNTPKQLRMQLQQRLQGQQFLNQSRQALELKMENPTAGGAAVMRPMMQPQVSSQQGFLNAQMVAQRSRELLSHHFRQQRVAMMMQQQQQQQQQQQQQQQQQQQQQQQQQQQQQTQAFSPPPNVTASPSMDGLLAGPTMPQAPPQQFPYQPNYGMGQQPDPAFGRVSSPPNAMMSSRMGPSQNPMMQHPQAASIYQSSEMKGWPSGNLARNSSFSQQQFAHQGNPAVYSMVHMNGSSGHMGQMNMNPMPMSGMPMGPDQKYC
# [3] = test system: transactivating tegument protein VP16 (Human herpesvirus 1), Gal4-VP16 luciferase reporter; assay: repression of VP16-driven luciferase reporter – cell-based, luminescence, high throughput, counter-screen for SRC3 inhibitor project (AID 588794; in the data active = inhibition above about 30%); details: mammalian cells, at 3.6 µM, active compounds read high
# [4] = reduced OD of V66 E. coli with T4 gene 2 phage – absorbance, RecBCD inhibitor project, confirmation (AID 651982;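 active = mean inhibition over triplicates exceeding the hit threshold derived in the original primary screen, cut at about 11% in these data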); details: E. coli V66 + T4 2- phage, growth OD; at 11.9 µM; active compounds read high
# [5] = bacterial growth inhibition – absorbance, high throughput, counter-screen for RecBCD inhibitor project (AID 651983; in the data active = inhibition above about 20%;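 also: E. coli strain V66 grown with compound alone and no phage infection; 0% = bacteria with DMSO vehicle only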); details: E. coli viability, absorbance (OD) growth; at 11.9 µM; active compounds read high
# [6] = reduced optical density, T4-challenged addAB+ bacteria – absorbance, E. coli V3065, T4 phage, counter-screen for RecBCD inhibitor project, confirmation (AID 651984;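 active = mean inhibition above the solvent-only control wells' mean plus 3 SD, cut at about 22% in these data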;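 also: higher means less bacterial growth from phage killing when AddAB is blocked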); details: E. coli expressing H. pylori AddAB + T4 phage, OD growth; at 11.9 µM; active compounds read high; gene 2 mutant T4, recBCD-deleted host
# [7] = target: Toll-like receptor 9 (Homo sapiens) (UniProt Q9NR96); assay: disruptors of TLR9 binding to MyD88 – cell-based, CHO, BLA complementation, fluorescence, triplicate, confirmation (AID 540250;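 active = mean inhibition across three repeats above about 21% taken from the earlier screen, limit read from the data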;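 also: blue over green emission ratio reports constitutive TLR9 MyD88 association via BLA complementation; 0% = DMSO vehicle wells and 100% = clavulanate BLA inhibitor wells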); details: CCF4 FRET ratio, at 4.98 µM, active compounds read high
# Sequence of Toll-like receptor 9 (Homo sapiens) (Q9NR96 whole entry, looked up): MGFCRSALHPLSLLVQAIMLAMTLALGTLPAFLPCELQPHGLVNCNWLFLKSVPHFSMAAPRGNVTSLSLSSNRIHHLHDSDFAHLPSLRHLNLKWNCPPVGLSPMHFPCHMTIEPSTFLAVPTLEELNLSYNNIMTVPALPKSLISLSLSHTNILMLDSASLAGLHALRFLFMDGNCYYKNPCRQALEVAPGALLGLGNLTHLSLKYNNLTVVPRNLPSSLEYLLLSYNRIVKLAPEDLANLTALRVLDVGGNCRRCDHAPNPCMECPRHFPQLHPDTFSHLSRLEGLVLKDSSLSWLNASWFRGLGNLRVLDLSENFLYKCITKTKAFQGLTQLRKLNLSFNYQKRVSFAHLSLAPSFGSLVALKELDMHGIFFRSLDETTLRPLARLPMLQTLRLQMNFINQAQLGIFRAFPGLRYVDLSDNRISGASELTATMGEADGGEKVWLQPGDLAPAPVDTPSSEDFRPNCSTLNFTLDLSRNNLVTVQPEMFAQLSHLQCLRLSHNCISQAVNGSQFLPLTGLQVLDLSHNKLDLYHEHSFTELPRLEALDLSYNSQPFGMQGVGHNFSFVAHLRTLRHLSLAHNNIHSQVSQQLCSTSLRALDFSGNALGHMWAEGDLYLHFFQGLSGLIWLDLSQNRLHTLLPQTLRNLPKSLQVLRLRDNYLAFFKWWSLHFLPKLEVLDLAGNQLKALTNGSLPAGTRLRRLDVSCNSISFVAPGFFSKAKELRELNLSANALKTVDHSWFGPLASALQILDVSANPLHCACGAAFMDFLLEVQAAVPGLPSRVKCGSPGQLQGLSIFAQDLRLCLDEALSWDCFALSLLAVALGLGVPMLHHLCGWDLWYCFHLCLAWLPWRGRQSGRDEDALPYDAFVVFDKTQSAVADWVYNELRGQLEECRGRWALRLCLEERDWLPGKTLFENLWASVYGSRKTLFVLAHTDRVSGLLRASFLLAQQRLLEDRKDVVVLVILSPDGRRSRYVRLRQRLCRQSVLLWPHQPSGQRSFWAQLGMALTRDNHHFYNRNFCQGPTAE
# [8] = BLA reporter readout interference – cell-based, fluorescence, artefact control for TLR9-MyD88 binding inhibitor project (AID 540251;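 active = mean inhibition above a 50% cutoff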;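 also: counterscreen of TLR9-MyD88 hits on CMV-driven BLA in CHO-K1 cells; 0% = DMSO alone and 100% = clavulanate blocking BLA; higher means less blue over green ratio so more BLA blockade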); details: CHO-BLA cells, CCF4 FRET ratio, at 4.98 µM, active compounds read high
# [9] = CHO cell viability loss – luminescence, single concentration, cytotoxicity control for TLR9-MyD88 binding inhibitor project (AID 588336); details: TLR9-MyD88 CHO cells cytotoxicity, at 4.98 µM, active compounds read high
# [10] = BSA probe fluorescence interference – biochemical, TAMRA-labeled BSA, counter-screen for TCR-CD3 interaction inhibitor project (AID 652035; in the data active = inhibition above about 23%;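 also: 0% = buffer low control and 100% = reference high control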); details: TAMRA-labeled BSA probe fluorescence counterscreen; at 9.4 µM; active compounds read high
# [11] = test system: T-cell receptor (TCR)-CD3 interaction, human; assay: blockers of TCR binding to CD3 – biochemical, fluorescence, TAMRA-labeled TCR probe, confirmation (AID 652036; in the data active = inhibition above about 19%); details: TAMRA-labeled TCR probe fluorescence binding assay; at 9.4 µM; active compounds read high
# [12] = target: Receptor-interacting serine/threonine-protein kinase 2 (Homo sapiens) (UniProt O43353); assay: inhibitors of RIPK2 association with NOD2 – fluorescence, CHO cells, BLA complementation, triplicate, confirmation (AID 624370;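 active = mean inhibition across replicates above a set limit taken from the earlier primary screen, cut at about 21% in these data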;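 also: 0% = DMSO-only wells and the high end = clavulanate BLA-blocked wells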); details: CCF4 FRET, at 4.98 µM, active compounds read high
# Sequence of Receptor-interacting serine/threonine-protein kinase 2 (Homo sapiens) (O43353 whole entry, looked up): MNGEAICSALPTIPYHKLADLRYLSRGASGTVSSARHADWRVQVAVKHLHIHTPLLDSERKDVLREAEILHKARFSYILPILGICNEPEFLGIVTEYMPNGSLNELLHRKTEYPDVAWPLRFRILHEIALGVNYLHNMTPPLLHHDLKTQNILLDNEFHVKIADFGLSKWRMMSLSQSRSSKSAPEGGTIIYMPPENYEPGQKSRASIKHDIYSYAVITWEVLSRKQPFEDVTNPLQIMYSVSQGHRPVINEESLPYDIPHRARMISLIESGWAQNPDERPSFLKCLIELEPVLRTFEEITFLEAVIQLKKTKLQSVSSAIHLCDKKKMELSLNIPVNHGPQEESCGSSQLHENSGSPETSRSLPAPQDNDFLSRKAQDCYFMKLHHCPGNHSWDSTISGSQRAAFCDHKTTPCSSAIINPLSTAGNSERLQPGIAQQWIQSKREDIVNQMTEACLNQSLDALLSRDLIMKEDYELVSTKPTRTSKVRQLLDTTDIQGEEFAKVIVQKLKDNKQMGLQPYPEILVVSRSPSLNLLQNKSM
# [13] = BLA reporter readout interference – cell-based, CHO-K1 CMV-bla, CCF4 FRET, fluorescence, artefact control for NOD2-RIPK2 interaction inhibitor project, confirmation (AID 624371;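 active = mean inhibition above the low-control mean inhibition plus three low-control SD, cut at about 11% in these data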;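 also: 0% = DMSO only wells and 100% = clavulanate high control wells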); details: CCF4 FRET ratio, counterscreen, at 4.98 µM, active compounds read high
# [14] = target: (Lyso)-N-acylphosphatidylethanolamine lipase (Mus musculus) (UniProt Q8VD66); assay: mouse ABHD4 hydrolase blockers, triplicate – biochemical, fluorescence polarization, confirmation (AID 720658;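 active = mean inhibition across replicates above the hit cutoff set in the primary screen, cut at about 30% in these data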;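 also: 0% = wild-type ABHD4 with DMSO and 100% = catalytically dead S159A mutant with DMSO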); details: purified mABHD4, FP-Rh probe fluorescence polarization; at 8.92 µM; active compounds read high
# Sequence of (Lyso)-N-acylphosphatidylethanolamine lipase (Mus musculus) (Q8VD66 whole entry, looked up): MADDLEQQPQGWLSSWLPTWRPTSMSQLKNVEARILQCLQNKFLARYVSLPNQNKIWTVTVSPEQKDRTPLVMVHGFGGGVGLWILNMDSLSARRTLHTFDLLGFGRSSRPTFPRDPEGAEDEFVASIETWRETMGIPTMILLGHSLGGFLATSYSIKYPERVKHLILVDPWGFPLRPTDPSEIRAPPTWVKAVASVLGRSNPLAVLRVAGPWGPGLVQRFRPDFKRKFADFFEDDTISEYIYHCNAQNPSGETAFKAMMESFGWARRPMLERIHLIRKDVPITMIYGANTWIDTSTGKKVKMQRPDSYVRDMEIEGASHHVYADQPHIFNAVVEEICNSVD
structure (smiles),measurement,setting,value
Oc1c(CN2CCN(c3ccc(F)cc3)CC2)cc(Cl)c2cccnc12,inhibition,[1],50.9% (active)
same,inhibition,[2],52.3% (active)
same,inhibition,[3],42.8% (active)
same,inhibition,[4],4.78%
same,inhibition,[5],6.62%
same,inhibition,[6],3.33%
NS(=O)(=O)c1ccc(NC(=O)COC(=O)c2c3c(nc4ccccc24)/C(=C\c2ccc4c(c2)OCO4)CCC3)cc1,inhibition,[7],17.9%
same,inhibition,[8],22.2%
same,inhibition,[9],0.35%
same,inhibition,[10],5.98%
same,inhibition,[11],15.7%
COc1cc(C(=O)N2C(=O)c3cccc(N)c3C2=O)cc(OC)c1OC,inhibition,[7],11.4%
same,inhibition,[8],13.3%
same,inhibition,[9],1.27%
COc1ccccc1/C=C/C(=O)OCC(=O)NC1CCCCCC1,inhibition,[7],-4.73%
same,inhibition,[8],-6.03%
same,inhibition,[9],0.37%
O=C(COC(=O)c1c2c(nc3ccccc13)/C(=C\c1cccs1)CCC2)Nc1ccccc1Cl,inhibition,[7],11.4%
same,inhibition,[8],18.4%
same,inhibition,[9],-3.1%
Cc1cc(C)nc(SCc2ccccc2C#N)n1,inhibition,[7],1.99%
same,inhibition,[8],0.68%
same,inhibition,[9],2.36%
Cc1cc2oc3ccc(NCCC4CCCN4C)cc3c(=O)c2cc1C (stereo not drawn),inhibition,[7],19.1%
same,inhibition,[8],16.7%
same,inhibition,[9],31% (active)
same,inhibition,[12],42.8% (active)
same,inhibition,[13],38.5% (active)
COc1ccc(-c2nn(-c3ccccc3)cc2/C=N/Nc2ccccn2)cc1OC,inhibition,[7],2.6%
same,inhibition,[8],2.28%
same,inhibition,[9],4.63%
COc1ccccc1C1=Nc2cccc3cccc(c23)N1,inhibition,[1],67.4% (active)
same,inhibition,[14],60.5% (active)
O=C(N/N=C/c1ccc(O)c(O)c1)C1c2ccccc2Oc2ccccc21,inhibition,[1],76.6% (active)
O=C1c2ccccc2C(=O)c2c1cccc2N1CCN(Cc2ccccc2)CC1,inhibition,[1],60.1% (active)
COc1ccc(OC)c(N=Cc2c(O)[nH]c3ccccc23)c1,inhibition,[7],-1.61%
same,inhibition,[8],1.7%
same,inhibition,[9],19.8% (active)
same,inhibition,[12],61.8% (active)
same,inhibition,[13],59.3% (active)
Oc1ccc2ccc3cccc[n+]3c2c1,inhibition,[7],11.3%
same,inhibition,[8],11.8%
same,inhibition,[9],5.09%
same,inhibition,[12],36.5% (active)
same,inhibition,[13],32.6% (active)
COc1cccc(/C=N/Nc2ccc(S(=O)(=O)Nc3ccccc3C(=O)O)cc2[N+](=O)[O-])c1O,inhibition,[1],25.5%
same,inhibition,[14],67.4% (active)
NC(=O)NC(=O)C(OC(=O)CCNS(=O)(=O)c1ccccc1)c1ccccc1 (stereo not drawn),inhibition,[1],23.1%
COc1ccc(-c2nc3cnccn3c2NC2CCCCC2)cc1-c1cccc(Cl)c1,inhibition,[7],25.7% (active)
same,inhibition,[8],29.5%
same,inhibition,[9],-0.82%
same,inhibition,[12],39.6% (active) and 39.4% (active)
same,inhibition,[13],49.6% (active) and 50.5% (active)
